“And” between values parts separate entries of the source, which are not always exact repeats. Equal values may be shown once. Results filed as inconclusive are left out. The source made the active and inactive calls. Unless noted, the call rests on the fitted dose curve; in most records, active means well fitted curve in the direction sought with a large enough effect; inconclusive means small, poorly fitted or top-dose-only effect, or another doubt; inactive means no such curve, though single readings can be large; an effect the other way counts as inactive or inconclusive. Peptide text beside a SMILES is read from it.
Tests used:
[1] = Validation of Assay for Modulators of Lamin A Splicing (AID 1459; active means well fitted curve in the direction sought with a large enough effect in the signal ratio; the % refers to the signal ratio;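 further: cells exposed to compound for two days before reading; 0% is about no effect; ratio rise marks activators and ratio drop marks inhibitors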)
From the text: Hutchinson-Gilford Progeria Syndrome (HGPS) is a pediatric premature aging disease caused by a spontaneous mutation in the lamin A/C (LMNA) gene. The mutation activates a cryptic splice site in the LMNA pre-mRNA which results in production of a pre-lamin A protein that cannot be processed properly. The mutant protein accumulates in the nucleus and negatively affects numerous cellular functions. Correction of the splicing defect in HGPS patient cells using a targeted oligonucleotide (exo11) leads to reversal of the cellular disease phenotypes. […]
Bowen, W. P.; Wylie, P. G. Application of Laser-Scanning Fluorescence Microplate Cytometry in High Content Screening. […]
HeLa cells were prepared for the assay when they were 70-90% confluent. The cells were counted and resuspended in Opti-MEM I (no phenol red; Gibco), 2% FBS, 1% penicillin/ streptomycin (Gibco) at concentration of 120 cells/uL concentration. […]
5 uL of HeLa cells were plated in Aurora LoBase black clear bottom (cyclic-olefin polymer) 1536-well plates at a final density of 600 cells/well. […] Following incubation the plates were read on the Acumen Explorer using the 488 nm laser. […] The ratio of the total object intensity in PMT1 (500-530 nm emission; GFP) over PMT3 (575-640 nm emission; RFP) was calculated for analysis. […]

[2] = target: DNA repair nuclease/redox regulator APEX1 (Homo sapiens) (UniProt P27695); experiment: qHTS Validation Assay for Inhibitors of the Human Apurinic/apyrimidinic Endonuclease 1 (APE1) (AID 1705;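 further: TAMRA fluorescence gain over two minutes as APE1 cuts a quenched THF abasic duplex; on the % scale 0 is the no-effect control and ±100 the full control effect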)
Method in brief: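 Human APE1 was preincubated with compound for 15 min at room temperature, then 50 nM (final) THF-abasic double-stranded DNA substrate bearing 5'-TAMRA and 3'-BHQ-2 was added. Incision-driven fluorescence rise (ex 525/em 598 nm) was read kinetically.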

[3] = qHTS Assay for Lipid Storage Modulators (AID 1519; calls by dose curve; on activity change, negative = inhibition: on the % scale 0 is the no-effect control and ±100 the full control effect); conditions: Drosophila S3 cells, BODIPY lipid droplet/cell ratio, laser cytometry, cells loaded with oleic acid
Method in brief: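 Cells seeded at 5,000 per well were treated with compounds over a concentration series and loaded with oleic acid (400 uM, as added). Lipid droplet fluorescence (488 nm excitation, 500-530 nm channel) was read by laser-scanning cytometry and normalized to 20 uM Triacsin C.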

[4] = Cell Viability - LYMP1-002 - Assay at 40 hr (AID 994); further: nearly all actives have a fitted effect of over 60% in size; further: potency means the concentration at half of the fitted maximal effect
Method in brief: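 Luminescent ATP signal served as the viability readout, with decreases taken as toxicity. Cells were treated with compounds across a concentration range for 40 hours at 37 C, and AC50 values came from standard Hill modeling.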

[5] = target: alpha-glucosidase (Oryza sativa, rice) (UniProt Q653V4); experiment: Counterscreen for Glucocerebrosidase Inhibitors: qHTS Assay for Rice alpha-Glucosidase at pH 5.0 (AID 997);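 further: 0% = full activity with enzyme and -100% = basal without enzyme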
Method in brief: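 Rice alpha-glucosidase (4 nM final) with 400 uM 4-methylumbelliferyl-alpha-D-glucopyranoside in citrate buffer pH 5.0, 20 min at room temperature, stopped at pH 10; fluorescence 365/440 nm, compounds 0.7 nM–77 uM, AC50 from Hill fits.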

[6] = measured here: cell count channel max response
[7] = measured here: lipid channel max response

Sequence of DNA repair nuclease/redox regulator APEX1 (Homo sapiens) (P27695 whole entry, looked up): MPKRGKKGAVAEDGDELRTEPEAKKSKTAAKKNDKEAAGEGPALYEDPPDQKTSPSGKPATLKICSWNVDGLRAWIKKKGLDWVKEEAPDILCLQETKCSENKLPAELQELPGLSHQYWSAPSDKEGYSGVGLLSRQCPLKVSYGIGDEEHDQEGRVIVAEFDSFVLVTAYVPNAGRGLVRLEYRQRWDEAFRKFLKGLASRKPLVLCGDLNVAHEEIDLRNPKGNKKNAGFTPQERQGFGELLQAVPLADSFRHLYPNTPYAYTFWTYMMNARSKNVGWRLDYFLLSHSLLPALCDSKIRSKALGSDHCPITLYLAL

CN1Cc2c(N)cccc2C(c2ccccc2)C1 (configuration not stated)
outcome [1]: inactive
outcome [2]: inactive

OCc1ccccc1O[C@@H]1O[C@H](CO)[C@@H](O)[C@H](O)[C@H]1O
activity change, negative = inhibition ([3]; at 57.5 µM (top of the series)): -1.43% (inactive)
max response [3, 6]: -14.9%
max response [3, 7]: -16.3%

CC1=C2[C@@H]([C@H](C)CC[C@H]2/C=C(\C)C(=O)O)[C@H](O)C1
Potency [4]: inactive

COc1ccc(CCNC[C@H](O)c2ccc(O)cc2)cc1OC
outcome [5]: inactive

O=S(=O)(O)O
Potency [4]: inactive

IC(I)I
Potency [4]: inactive

O=C(O)CN(CCN(CC(=O)O)CC(=O)O)CC(=O)O
activity change, negative = inhibition ([3]; at 57.5 µM (top of the series)): 6.6% (inactive)
max response [3, 6]: -1.95%
max response [3, 7]: 6.6%

Nc1c(Br)cc(Br)cc1CNC1CCC(O)CC1 (configuration not stated)
activity change, negative = inhibition ([3]; at 25.7 µM (top of the series)): -1.33% (inactive)
activity change, negative = inhibition ([3]; at 57.5 µM (top of the series)): 7.29% (inactive)
max response [3, 6]: -4.61% and 6.29%
max response [3, 7]: -3.94% and 15.7%

CCCCC/C=C\C/C=C\CCCCCCCC(=O)O
Potency [4]: inactive

CC(C)(C)NC(=O)[C@@H]1C[C@@H]2CCCC[C@@H]2CN1C[C@@H](O)[C@H](Cc1ccccc1)NC(=O)[C@H](CC(N)=O)NC(=O)c1ccc2ccccc2n1
Potency [4]: 50.1 µM (active)

CCCCCCCC/C=C\CCCCCCCC(=O)O
Potency [4]: inactive

O=CCCCC=O
Potency [4]: inactive

CC(C)=O
Potency [4]: inactive

Cc1ccccc1
Potency [4]: inactive

CC(=O)N[C@@H](CC(=O)O)C(=O)N[C@@H](CCC(=O)O)C(=O)O (Ac-Asp-Glu-OH)
activity change, negative = inhibition ([3]; at 25.7 µM (top of the series)): -3.36% (inactive)
activity change, negative = inhibition ([3]; at 57.5 µM (top of the series)): 6.33% (inactive)
max response [3, 6]: -8.34% and 14.1%
max response [3, 7]: -7.7% and 26.3%

Cc1c(C)c2c(c(C)c1O)CC[C@@](C)(CCC[C@H](C)CCC[C@H](C)CCCC(C)C)O2
activity change, negative = inhibition ([3]; at 57.5 µM (top of the series)): 0.911% (inactive)
max response [3, 6]: -14.2%
max response [3, 7]: -14.3%

CC(C)(C)C(=O)OCOC(=O)[C@@H]1N2C(=O)[C@@H](N=CN3CCCCCC3)[C@H]2SC1(C)C
activity change, negative = inhibition ([3]; at 25.7 µM (top of the series)): -0.208% (inactive)
max response [3, 6]: -9.59%
max response [3, 7]: -6.96%
